# Results: PubChem BioAssay
# Activity calls are given as the source filed them.
# Legend:
# [1] = E. coli DRC41 culture turbidity changes, primary screen, E. coli filamentation inducer project, strain DRC41, OD650, 48 h (AID 1152);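 note: E. coli MC1000 strain DRC41 lacking acrAB efflux pump and sulA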; settings: E. coli DRC41 (acrAB sulA), higher = more signal, called active from +8 up or from −8 down
# [2] = small-molecule binders of probe aLefty1, primary screen, biochemical, small-molecule microarray, 635/667 nm fluorescence (AID 1153); settings: higher = more signal;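 note: score merges spot fluorescence with signal-to-noise ratio from the scanned slide images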
# [3] = PSAC antagonists in infected red cells, primary screen, cell-based, P. falciparum Indochina, OD700, 1 h (AID 1154); settings: P. falciparum Indochina infected RBC osmotic lysis, higher = more signal, called active from +8 up or from −8 down
# [4] = PSAC antagonists in infected red cells, primary screen, cell-based, P. falciparum Indochina, OD700, 2 h (AID 1155);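 note: lysis reports solute entry through the parasite surface anion channel PSAC; channel blockers reduce lysis of infected cells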; settings: P. falciparum Indochina infected erythrocytes, osmotic lysis OD700; higher = more signal, called active from +8 up or from −8 down
# [5] = osmotic lysis modulators in infected erythrocytes, primary screen, PSAC antagonist project, cell-based, P. falciparum Indochina, OD700, 3 h (AID 1156); settings: higher = more signal, called active from +8 up or from −8 down
# [6] = PSAC antagonists in infected red cells, primary screen, cell-based, P. falciparum Indochina, OD700, 18 h (AID 1157); settings: P. falciparum Indochina infected erythrocytes, osmotic lysis OD700, 18 h; higher = more signal, called active from +8 up or from −8 down
# [7] = modulators of S6 phosphorylation in cells, primary screen, cell-based, A549, cytoblot, luminescence, serum-stimulated (AID 1158); settings: A549 phospho-S6 cytoblot, 5 h, higher = more signal;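 note: serum-stimulated A549 lung adenocarcinoma cells; signal is phosphorylated S6 detected by cytoblot immunostaining with HRP secondary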
# [8] = molecular target: NADPH oxidase 2 (Homo sapiens) (UniProt P04839); experiment: NOX2-dependent H2O2 signal modulators, primary screen, NOX inhibitor project, cell-based, HEK293-NOX2, PMA-stimulated, Amplex Red fluorescence (AID 1159); settings: 45 min, higher = more signal, called active from +8 up or from −8 down; note: test concentration not given here
# [9] = molecular target: NADPH oxidase 4 (Homo sapiens) (UniProt Q9NPH5); experiment: NOX4-dependent H2O2 signal modulators, primary screen, NOX inhibitor project, cell-based, HEK293-NOX4, tetracycline-induced, Amplex Red fluorescence (AID 1160); settings: 45 min, higher = more signal, called active from +8 up or from −8 down
# [10] = molecular target: NADPH oxidase 5 (Homo sapiens) (UniProt Q96PH1); experiment: NOX5-dependent H2O2 signal modulators, primary screen, NOX inhibitor project, cell-based, HEK293-NOX5, Amplex Red fluorescence (AID 1161); settings: HEK293-NOX5, ionomycin, 45 min, higher = more signal
# [11] = A549 cell viability effects, profiling panel, calcein-AM fluorescence, 48 h, basal (AID 1162); settings: higher = more signal; note: test concentration not given here
# [12] = adipocyte viability effects, profiling panel, cell-based, 3T3-L1 adipocytes, calcein-AM fluorescence, 48 h, basal (AID 1163); settings: 3T3-L1 adipocytes viability, higher = more signal; note: test concentration not given here
# [13] = HepG2 cell viability effects, profiling panel, calcein-AM fluorescence, 48 h, basal (AID 1164); settings: higher = more signal; note: test concentration not given here
# [14] = MM1S cell viability effects, profiling panel, calcein-AM fluorescence, 48 h, basal (AID 1165); settings: higher = more signal;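 note: viability of MM1S multiple myeloma cells under basal unstimulated conditions; test concentration not given here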
# [15] = basal RPMI8226 viability, no added stimulus, profiling panel, cell-based, calcein-AM fluorescence, 48 h, PK04 Diversity Set (AID 1166); settings: RPMI8226 myeloma viability, higher = more signal;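 note: cells grown under basal conditions without added stimulus; test concentration not given here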
# [16] = basal HepG2 mitochondrial membrane potential changes, profiling panel, cell-based, JC-1 fluorescence, 24 h, 100 nL compound (AID 1167); settings: higher = more signal; note: test concentration not given here
# [17] = basal 3T3-L1 adipocyte mitochondrial potential changes, profiling panel, cell-based, JC-1 fluorescence, 3T3-L1 adipocytes, 24 h, 100 nL compound (AID 1168); settings: JC-1 mitochondrial fluorescence, higher = more signal, called active from +8 up or from −8 down; note: test concentration not given here
# [18] = basal RPMI8226 mitochondrial membrane potential changes, profiling panel, cell-based, JC-1 fluorescence, 24 h, 100 nL compound (AID 1169); settings: RPMI8226 myeloma, JC-1 mitochondrial potential fluorescence, higher = more signal; note: test concentration not given here
# [19] = basal MM1S mitochondrial membrane potential changes, profiling panel, cell-based, JC-1 fluorescence, 24 h, 100 nL compound (AID 1170); settings: higher = more signal; note: test concentration not given here
# [20] = A549 lung cancer cell viability effects, profiling panel, resazurin fluorescence, 24 h, PK04 Diversity Set (AID 1171); settings: higher = more signal, called active from +8 up or from −8 down; note: test concentration not given here
# Sequence of NADPH oxidase 2 (Homo sapiens) (P04839 whole entry, looked up): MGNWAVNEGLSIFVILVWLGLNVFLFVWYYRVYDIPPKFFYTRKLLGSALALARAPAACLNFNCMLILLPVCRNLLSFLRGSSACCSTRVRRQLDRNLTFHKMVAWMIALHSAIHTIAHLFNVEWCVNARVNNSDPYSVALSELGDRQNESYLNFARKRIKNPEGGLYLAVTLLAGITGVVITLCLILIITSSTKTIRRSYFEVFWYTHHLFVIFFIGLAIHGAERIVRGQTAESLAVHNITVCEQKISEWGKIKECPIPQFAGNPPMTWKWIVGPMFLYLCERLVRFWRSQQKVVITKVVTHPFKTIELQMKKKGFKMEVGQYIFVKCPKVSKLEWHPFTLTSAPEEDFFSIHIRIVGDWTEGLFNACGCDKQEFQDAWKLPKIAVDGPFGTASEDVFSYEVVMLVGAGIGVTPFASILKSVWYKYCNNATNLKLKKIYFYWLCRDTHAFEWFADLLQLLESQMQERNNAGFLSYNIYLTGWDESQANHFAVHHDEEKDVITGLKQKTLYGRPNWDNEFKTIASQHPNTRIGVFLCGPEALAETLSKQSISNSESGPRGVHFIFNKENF
# Sequence of NADPH oxidase 5 (Homo sapiens) (Q96PH1 whole entry, looked up): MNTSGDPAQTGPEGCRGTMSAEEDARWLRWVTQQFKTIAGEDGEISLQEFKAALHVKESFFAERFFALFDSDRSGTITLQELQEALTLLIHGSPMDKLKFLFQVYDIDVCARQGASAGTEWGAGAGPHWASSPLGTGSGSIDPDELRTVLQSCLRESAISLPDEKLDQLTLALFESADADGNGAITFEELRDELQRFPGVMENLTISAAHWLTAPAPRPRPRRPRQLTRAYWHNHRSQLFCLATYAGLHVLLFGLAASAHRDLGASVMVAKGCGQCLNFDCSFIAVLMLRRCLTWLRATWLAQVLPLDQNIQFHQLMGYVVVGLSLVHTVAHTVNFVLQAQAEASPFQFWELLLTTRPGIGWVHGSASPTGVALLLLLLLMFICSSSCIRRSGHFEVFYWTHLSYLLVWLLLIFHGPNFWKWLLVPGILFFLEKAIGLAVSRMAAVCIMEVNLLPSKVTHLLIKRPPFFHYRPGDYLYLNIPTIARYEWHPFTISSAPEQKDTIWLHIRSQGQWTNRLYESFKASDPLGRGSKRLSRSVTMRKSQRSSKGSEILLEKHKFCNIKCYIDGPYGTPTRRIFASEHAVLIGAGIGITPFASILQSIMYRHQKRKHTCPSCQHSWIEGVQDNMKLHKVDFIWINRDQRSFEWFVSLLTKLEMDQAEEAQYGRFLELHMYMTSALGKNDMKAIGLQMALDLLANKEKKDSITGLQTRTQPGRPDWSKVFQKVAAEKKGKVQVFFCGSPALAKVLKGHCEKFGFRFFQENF
# Sequence of NADPH oxidase 4 (Homo sapiens) (Q9NPH5 whole entry, looked up): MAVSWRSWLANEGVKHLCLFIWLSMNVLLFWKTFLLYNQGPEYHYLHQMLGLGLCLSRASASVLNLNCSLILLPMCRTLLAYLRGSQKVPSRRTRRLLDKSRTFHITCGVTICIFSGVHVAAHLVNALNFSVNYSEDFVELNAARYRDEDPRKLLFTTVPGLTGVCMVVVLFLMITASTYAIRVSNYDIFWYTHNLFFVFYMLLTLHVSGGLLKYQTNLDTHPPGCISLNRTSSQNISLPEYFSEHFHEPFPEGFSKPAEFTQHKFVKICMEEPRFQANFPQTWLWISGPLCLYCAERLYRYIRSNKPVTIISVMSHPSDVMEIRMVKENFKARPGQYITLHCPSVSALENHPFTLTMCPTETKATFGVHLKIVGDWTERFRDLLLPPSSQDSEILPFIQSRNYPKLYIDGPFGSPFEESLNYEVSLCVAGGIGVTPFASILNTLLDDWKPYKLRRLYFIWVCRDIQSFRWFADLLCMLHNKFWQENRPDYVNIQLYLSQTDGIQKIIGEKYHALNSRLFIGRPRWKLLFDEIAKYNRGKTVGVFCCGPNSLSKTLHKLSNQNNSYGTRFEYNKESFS
Structure (SMILES),z-score [1],composite z-score [2],z-score [3],z-score [4],z-score [5],z-score [6],z-score [7],z-score [8],z-score [9],z-score [10],z-score [11],z-score [12],z-score [13],z-score [14],z-score [15],z-score [16],z-score [17],z-score [18],z-score [19],z-score [20]
COC(=O)C1(Cc2ccccc2)C=C2C(=C(c3ccccc3)C(=O)C2C)CN1 (stereo not given),-1.38 (inactive),1.23,2.11 (inactive),-0.0273 (inactive),0.423 (inactive),0.298 (inactive),0.208,-0.66 (inactive),-3.74 (inactive),-3.29,-0.874,0.24,-0.515,-0.451,-0.91,-0.832,-1.12 (inactive),0.213,-0.291,-0.358 (inactive)
CC(C)C(=C=CC[C@@H](O)c1ccccc1OCCO)C[C@@H](O)COCc1ccccc1,1.6 (inactive),-0.103,6.77 (inactive),2.19 (inactive),-1.43 (inactive),-0.119 (inactive),0.86,0.0182 (inactive),0.489 (inactive),-1.52,1.03,0.435,0.146,-0.338,-0.399,0.324,0.791 (inactive),0.0761,0.339,0.15 (inactive)
COC(=O)[C@@]1(Cc2ccccc2)[C@H]2c3cc(C(=O)N4CCCC4)n(Cc4cc(F)cc5c4OCOC5)c3C[C@H]2CN1C(=O)c1ccccc1,-1.14 (inactive),0.0752,2.98 (inactive),0.589 (inactive),0.804 (inactive),0.715 (inactive),-0.163,0.768 (inactive),0.0378 (inactive),-0.652,-0.927,-0.888,0.162,0.464,-0.0133,3.48,0.0248 (inactive),-0.0359,-0.977,-0.522 (inactive)
Cc1ccc(F)cc1S(=O)(=O)N[C@@H]1CCN(Cc2ccc(Oc3ccccc3)cc2)C1,-12.2 (active),0.266,7.61 (inactive),1.9 (inactive),0.701 (inactive),1.19 (inactive),-0.766,-0.615 (inactive),-1.08 (inactive),-1.67,-1.26,-0.119,-1.25,-3.43,-3.16,0.998,0.546 (inactive),-1.19,-2.3,-0.214 (inactive)
O=C1NC(=O)C2C1C=CC(C(O)c1cc(C(F)(F)F)cc(C(F)(F)F)c1)N2Nc1ccc(Cl)cc1Cl (stereo not given),-2.29 (inactive),0.546,0.321 (inactive),0.168 (inactive),-1.6 (inactive),0.998 (inactive),-1.41,0.128 (inactive),-5.87 (inactive),-2.22,-3.02,0.0578,-2.76,-3.69,-3.56,-2.94,-1.19 (inactive),-0.387,0.4,-1.24 (inactive)
COc1cc(OC)c(C(O)C2C=CC3C(=O)N(c4ccccc4)C(=O)C3N2Nc2ccc(C#N)cc2)cc1Br (stereo not given),-0.652 (inactive),0.843,25 (active),11.4 (active),1.39 (inactive),1.76 (inactive),-0.962,-1.41 (inactive),-5.35 (inactive),-2.08,0.423,-0.693,-0.268,-0.475,-0.241,-1.66,-0.403 (inactive),-0.129,-0.00738,-0.578 (inactive)
COC1(C)CN(Cc2ccccc2Br)[C@H](/C=C/c2ccccc2)[C@H](Cc2ccccc2)O1 (stereo not given in full),1.16 (inactive),-0.31,0.787 (inactive),0.669 (inactive),0.911 (inactive),-0.0143 (inactive),0.52,-0.112 (inactive),0.76 (inactive),-0.271,0.411,1.2,0.875,-0.245,-0.0348,-0.545,-0.35 (inactive),-0.19,-0.861,0.494 (inactive)
NC(=O)NCC#Cc1ccc2c(c1)[C@]1(C(=O)N2)[C@H](C(=O)O)[C@H]2C(=O)O[C@H](c3ccccc3)[C@H](c3ccccc3)N2[C@@H]1c1ccccc1OCCO,3.32 (inactive),0.73,-1.21 (inactive),-1.81 (inactive),-3.99 (inactive),-2.67 (inactive),2.78,2.1 (inactive),0.786 (inactive),-0.188,0.789,1.03,0.728,1.33,1.35,-0.867,-0.377 (inactive),-0.0612,0.997,0.877 (inactive)
CO[C@H]1O[C@H](CO)[C@@H](OC(=O)Nc2ccc(C(F)(F)F)cc2)[C@H](OC(=O)Nc2ccc3c(c2)OCO3)[C@H]1OC(=O)Nc1ccc2c(c1)OCO2,-0.463 (inactive),0.662,7.33 (inactive),0.993 (inactive),0.61 (inactive),0.619 (inactive),-0.388,-4.33 (inactive),-0.99 (inactive),-1.82,-2.28,0.758,-2.3,-2.85,-2.66,-0.17,0.298 (inactive),-0.999,-1.01,-3.17 (inactive)
CCOC(=O)C[C@H]1[C@H](OC(=O)c2ccccc2-c2ccccc2)[C@@H](NC(=O)c2ccc3ccccc3n2)c2cc(OCCCO)ccc2N1C(=O)c1ccc2ccccc2n1,1.17 (inactive),-0.0747,3.67 (inactive),-0.774 (inactive),-1.88 (inactive),-2.15 (inactive),0.112,1.18 (inactive),1.07 (inactive),2.5,0.923,1.65,0.877,0.497,-0.237,2.39,0.309 (inactive),0.356,-0.845,0.545 (inactive)
COc1ccccc1CN1C(=O)c2ccccc2[C@](Cc2ccccc2I)(C(=O)NC(C)C)[C@@H]1c1ccc(CO)cc1,0.646 (inactive),0.0494,4.1 (inactive),0.644 (inactive),0.632 (inactive),0.621 (inactive),0.0569,-2.12 (inactive),0.143 (inactive),-2.1,0.312,0.771,-0.185,-1.38,-2.99,1.63,-0.0467 (inactive),-0.507,-1.82,-0.306 (inactive)
C=CCN1Cc2ccccc2C[C@@]2(N=C(c3ccc(OCCCO)cc3)O[C@H]2c2ccccc2)C1=O,0.404 (inactive),0.57,28.1 (active),23.6 (active),2.55 (inactive),5.74 (inactive),0.624,-5.76 (inactive),-0.323 (inactive),-3.72,-1.46,0.906,-1.05,-3.52,-3.95,0.166,1.4 (inactive),-1.03,-2.48,-3.12 (inactive)
O=C1O[C@@H](c2ccccc2)[C@@H](c2ccccc2)N2[C@@H](c3ccc(O)cc3)[C@]3(C(=O)Nc4ccccc43)[C@@H](C(=O)Nc3nc4ccccc4s3)[C@H]12,-0.198 (inactive),-0.209,1.37 (inactive),2.29 (inactive),-0.492 (inactive),1.82 (inactive),-0.132,0.642 (inactive),0.0436 (inactive),0.933,-2.07,0.353,-1.49,-3.37,-4.55,-3.64,0.169 (inactive),-1.23,-1.76,-1.9 (inactive)
CC(C)C(CO)N1C(=O)[C@]2(C)C3C(=O)OCCC/C=C\[C@H]3OC23C=CCN(c2ccc(Cl)cc2)C(=O)[C@@H]13 (stereo not given in full),-0.785 (inactive),-0.0929,1.12 (inactive),0.31 (inactive),0.787 (inactive),0.673 (inactive),-0.197,1.47 (inactive),1.04 (inactive),1.69,-0.0554,-0.199,1.08,0.547,0.163,-0.484,-0.52 (inactive),-0.634,-0.0291,-0.503 (inactive)
CC(C)c1ccc(NN2C(C(O)c3ccco3)C=CC3C(=O)N(c4ccccc4)C(=O)C32)cc1 (stereo not given),-0.302 (inactive),0.409,6.96 (inactive),1.93 (inactive),0.626 (inactive),1.29 (inactive),-0.694,-1.67 (inactive),-1.95 (inactive),-1.88,0.983,-1.49,0.842,-0.155,-0.166,-1.14,-0.473 (inactive),0.473,-0.921,-0.635 (inactive)
COC(=O)[C@@]1(Cc2ccccc2)[C@H]2c3cc(C(=O)N4CCCC4)[nH]c3C[C@H]2CN1C(=O)c1ccccc1,-0.875 (inactive),0.269,4.64 (inactive),0.805 (inactive),0.102 (inactive),0.717 (inactive),0.177,0.0123 (inactive),-0.696 (inactive),-0.713,-1.12,0.904,-0.585,0.277,-1.17,0.288,-1.17 (inactive),-0.786,-0.28,0.412 (inactive)
COCCOC(=O)N1C(=O)[C@@]2(c3cc(C#CC4=CCCCC4)ccc31)[C@H](c1ccccc1OCCO)N1[C@H](c3ccccc3)[C@H](c3ccccc3)OC(=O)[C@H]1[C@@H]2C(=O)N1CCc2cc(OC)c(OC)cc2C1,-0.26 (inactive),-0.715,2.7 (inactive),1.85 (inactive),0.578 (inactive),1.02 (inactive),0.128,1.41 (inactive),0.739 (inactive),1.53,0.697,0.186,1.34,0.235,-2.05,0.767,3.23 (inactive),-1.06,-1.32,-0.926 (inactive)
COc1ccc(C#Cc2ccc3c(c2)[C@]2(C(=O)N3)[C@H](C(=O)N3CCc4cc(OC)c(OC)cc4C3)[C@H]3C(=O)O[C@H](c4ccccc4)[C@H](c4ccccc4)N3[C@@H]2c2ccc(O)cc2)cc1,-0.658 (inactive),0.0839,0.488 (inactive),0.216 (inactive),-0.103 (inactive),0.296 (inactive),-0.203,1.32 (inactive),0.574 (inactive),-0.523,-0.522,-0.163,0.615,-0.229,-0.293,-1.43,1.72 (inactive),-0.356,-1.09,-0.297 (inactive)
